The supplement of paper PMC12636033
± gives the standard deviation of the averaged measurements. The full ranking holds about 33,000 sequences; the median of “E-score (rank enrichment, -0.5 to 0.5)” is about -0.0043, and the highest 2% start at about 0.24. The sample holds the highest values, similar sequences and a random draw of the others, so the mix is not that of the screen.

Test system: 2Sp-muMax20 (muMax20 with two 2,6-bis(methyl)pyridine Cys staples)
Assay: PBM 8-mer E-score (E-score (rank enrichment, -0.5 to 0.5)); higher = stronger preferential binding
Protocol: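 Protein binding microarray (universal PBM chip covering all 10-mers in fixed probe flanks) with chemically synthesized human Max(13-93) bHLH-LZ analogs (not full-length Max) bearing noncanonical residues (hArg, Tha, Aib, Nle at 65) and aromatic Cys staples. Read-out per 8-mer (and its reverse complement): E-score (rank-based enrichment, -0.5 to 0.5) and Z-score of median probe intensity.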

Point of comparison: GCAAATCC, “PBM 8-mer E-score” value -0.0919 ± 0.086. Against it:
- CCATGTAG — higher, 0.148 ± 0.0044
- AGATGTAG — higher, 0.167 ± 0.023
- CCATGTAC — within error, -0.0575 ± 0.098
- ACATGTAC — higher, 0.311 ± 0.0047
- GTAGCTTA — higher, 0.179 ± 0.047
- TGGTGTAA — higher, 0.135 ± 0.039
- CCCCCAGC — lower, -0.295 ± 0.034
- ATACCAGG — within error, -0.136 ± 0.023
- CACAAGGG — within error, -0.0596 ± 0.022
- AGTCTAAA — within error, -0.14 ± 0.013
- TCCCCAAA — higher, 0.256 ± 0.079
- CGCCCACG — within error, -0.0323 ± 0.074
- ACCCCACA — higher, 0.239 ± 0.02
- AACCCACC — higher, 0.267 ± 0.025
- CGCCCACC — higher, 0.274 ± 0.055
- CACCCACC — higher, 0.0762 ± 0.08
- GACCCACC — higher, 0.106 ± 0.043
- AACCCACG — higher, 0.17 ± 0.037
- AGCCCACC — within error, -0.0175 ± 0.041
- TCCCCCAA — within error, -0.174 ± 0.034
- ACCCCACG — higher, 0.0387 ± 0.033
- CCCCCAAA — within error, -0.195 ± 0.075
- ATAAGGGA — higher, 0.102 ± 0.04
- AACTCAAA — higher, 0.172 ± 0.036
- CACGGCTA — within error, -0.249 ± 0.073
- CCGTGGAC — lower, -0.2957 ± 0.0024
- AGGCTAGA — within error, -0.144 ± 0.033
- GCCCCAAA — higher, 0.188 ± 0.0029
- GCCCCACA — higher, 0.223 ± 0.042
- ACCCCCAC — within error, -0.19 ± 0.027
- CCCCCAAC — lower, -0.253 ± 0.01
- CCCCCACG — higher, 0.0635 ± 0.0042
- ACCCCACC — higher, 0.236 ± 0.05
- CCCCCACA — within error, -0.205 ± 0.084
- GCCCCAAC — higher, 0.267 ± 0.013
- TCCCCACA — higher, 0.235 ± 0.0063
- CCCCCACC — lower, -0.321 ± 0.032
- ACCCCACT — higher, 0.183 ± 0.027
- GCCCCACC — higher, 0.237 ± 0.039
- GTCTCTCA — within error, -0.0452 ± 0.0099
- AGAGGACT — within error, -0.0403 ± 0.059
- ACAAGTGT — within error, -0.0219 ± 0.043
- AGACTGTC — within error, -0.179 ± 0.036
- CATGTTAA — higher, 0.191 ± 0.048
- ACTCTCTA — higher, 0.158 ± 0.0044
- AACTCATG — higher, 0.176 ± 0.077
- AAACAGAA — higher, 0.168 ± 0.015
- ACCCCATA — higher, 0.107 ± 0.075
- ACCCCATG — higher, 0.297 ± 0.047
- AACCCATG — higher, 0.139 ± 0.032
- CATACGTA — higher, 0.297 ± 0.012
- CACACGTA — within error, 0.0876 ± 0.11
- AACACGTA — higher, 0.0789 ± 0.055
- AACACGTC — higher, 0.0953 ± 0.04
- AACACGTG — higher, 0.4615 ± 0.0029
- AATACGTA — higher, 0.206 ± 0.064
- CACACGTG — higher, 0.384 ± 0.019
- CACACGTC — within error, -0.0411 ± 0.069
- CATACGTC — higher, 0.0118 ± 0.0042
- CTTATGAC — higher, 0.0201 ± 0.0061
- ACTATGAC — higher, 0.0953 ± 0.0015
- TAAGGGTA — higher, 0.115 ± 0.039
- CCCTGGGA — lower, -0.29 ± 0.01
- CTTTCAAA — higher, 0.236 ± 0.026
- CATTCAAA — higher, 0.256 ± 0.027
- GATTCACA — within error, 0.0451 ± 0.093
- CATTCACG — within error, 0.0213 ± 0.074
- CATTCAAG — within error, -0.108 ± 0.079
- TATTCAAA — higher, 0.197 ± 0.036
- ACTTCACA — within error, 0.00636 ± 0.061
- GTTTCAAA — higher, 0.073 ± 0.063
- ATTTCAAA — higher, 0.0933 ± 0.0025
- CCTTCACG — within error, -0.0558 ± 0.019
- CATTCACA — higher, 0.248 ± 0.016
- CCTTCACA — higher, 0.256 ± 0.018
- ACCAAGGG — within error, -0.132 ± 0.035
- CTTGATAA — higher, 0.0868 ± 0.0083
- GCATTACC — within error, -0.136 ± 0.01
- ATGACAAC — within error, 0.0122 ± 0.037
- CGACAATA — within error, 0.0335 ± 0.093
- CAAGGCTG — within error, -0.037 ± 0.11
- CTCTTCAC — higher, 0.129 ± 0.00049
- AATCCAGA — higher, 0.124 ± 0.08
- CATGCACA — higher, 0.251 ± 0.033
- CATGCATC — higher, 0.081 ± 0.025
- CATGCACG — higher, 0.0888 ± 0.024
- CATGCAAC — higher, 0.281 ± 0.056
- CATGCAAG — higher, 0.103 ± 0.05
- CATGCGAG — higher, 0.165 ± 0.062
- AATGCAAC — higher, 0.136 ± 0.035
- AATGCGAC — higher, 0.0252 ± 0.028
- CATGCATA — higher, 0.207 ± 0.0092
- CATGCATG — higher, 0.382 ± 0.024
- GATGCACA — higher, 0.0774 ± 0.012
- CATGCGAC — higher, 0.308 ± 0.019
- CGAGGAAG — within error, -0.0173 ± 0.064
- CCGGCCGG — within error, -0.229 ± 0.081
- CCCAACCC — higher, 0.204 ± 0.019
- CGCAAAAA — within error, -0.00934 ± 0.005
- CTGGGCGC — within error, 0.0231 ± 0.038
- ATTTGGCA — within error, -0.0164 ± 0.011
- ATTACTTG — higher, 0.18 ± 0.017
- CTCCTACA — higher, 0.0705 ± 0.028
- AGGGCTCA — within error, -0.0979 ± 0.031
- CTCATGCC — higher, 0.0321 ± 0.035
- AGCGGATC — within error, -0.0391 ± 0.022
- AATGCATG — higher, 0.233 ± 0.038
- AATGCATT — higher, 0.356 ± 0.017
- CGTGCACG — higher, 0.338 ± 0.0045
- CGTGCACA — higher, 0.102 ± 0.071
- AATGCATA — higher, 0.16 ± 0.074
- TGTGCACA — within error, 0.0196 ± 0.045
- ACGGGACC — lower, -0.245 ± 0.039
- GGAATTTA — within error, -0.0803 ± 0.093
- GTCTTTGA — within error, -0.121 ± 0.016
- CTATTGCC — within error, -0.045 ± 0.019
- ATATTGCC — higher, 0.238 ± 0.0041
- ATATTGCG — higher, 0.117 ± 0.029
- CAAAAGTG — higher, 0.11 ± 0.016
- GAAAGTAA — higher, 0.0437 ± 0.0096
- CACAACGG — within error, -0.145 ± 0.066
- ACCCGCCG — higher, 0.131 ± 0.01
- AACCCGCC — higher, 0.128 ± 0.019
- CCCCCGCC — within error, -0.0595 ± 0.056
- GCCCGCCA — within error, -0.0439 ± 0.026
- CCCCGCCC — higher, 0.295 ± 0.048
- CCCCGCCG — higher, 0.131 ± 0.011
- GCCCGCCC — higher, 0.16 ± 0.039
- TCCCGCCA — within error, -0.0738 ± 0.002
- CGCCGCCC — within error, 0.00789 ± 0.052
- CCCCGCCA — higher, 0.246 ± 0.071
- ACCCGCCC — higher, 0.3697 ± 0.0017
- ACCCCGCC — higher, 0.284 ± 0.099
- ATATCTCC — higher, 0.197 ± 0.016
- ACAGTATC — higher, 0.185 ± 0.073
- TTAGGAAA — within error, -0.00284 ± 0.012
- ATGGTCAG — higher, 0.122 ± 0.043
- CGCTCCGC — within error, -0.154 ± 0.17
- TATCCGCA — within error, 0.0196 ± 0.089
- AAATTCTT — within error, 0.0344 ± 0.11
- ATATACTA — higher, 0.285 ± 0.027
- ATATATTG — higher, 0.221 ± 0.0031
- ATGTATTA — higher, 0.21 ± 0.014
- CTGTATTA — higher, 0.141 ± 0.0065
- GGATATTA — higher, 0.161 ± 0.084
- ATATATTA — higher, 0.264 ± 0.012
- CTATACTA — within error, 0.113 ± 0.12
- CTATATTA — higher, 0.168 ± 0.018
- GCATATTA — higher, 0.153 ± 0.0097
- GTATATTA — higher, 0.243 ± 0.0031
- GTGTATTA — higher, 0.239 ± 0.069
- ATATACTC — within error, 0.0166 ± 0.11
- CAGTACTA — higher, 0.128 ± 0.056
- AGAGATCC — within error, -0.0549 ± 0.05
- TATCGACA — within error, -0.0261 ± 0.032
- CGAGCGTC — within error, -0.00097 ± 0.042
- ACACCATG — within error, 0.0073 ± 0.025
- CATTGTCA — within error, -0.0464 ± 0.016
- AAAGGGGT — higher, 0.123 ± 0.013
- CCCCTGCG — within error, -0.168 ± 0.0048
- GCCAATGA — higher, 0.00492 ± 0.00047
- GACGGAAA — higher, 0.0756 ± 0.07
- CGTTGAAC — within error, -0.0586 ± 0.068
- CATTGATA — higher, 0.179 ± 0.1
- AATTGATG — higher, 0.25 ± 0.021
- ACTTGATG — higher, 0.0152 ± 0.0016
- GATTGATA — higher, 0.115 ± 0.015
- AATTGATA — higher, 0.252 ± 0.025
- AATTGATC — within error, 0.0176 ± 0.058
- AAGACCCC — within error, 0.0259 ± 0.047
- CACGGCGC — within error, -0.0163 ± 0.17
